Source: PubChem (National Center for Advancing Translational Sciences (NCATS))
A selection: hits, their analogues and other compounds. The true share with any hit is near 1.1%.
UbGFP stabilizer: proteasome inhibitors stabilizing ubiquitin-GFP reporter | Ubiquitin-GFP reporter cells, proteasome inhibition, GFP fluorescence; response scale: untreated = 0%, 10 µM MG-132 = 100% | Potency, µM (doses to about 45.9 µM), for inactives: at the highest dose activation (GFP accumulation), most hits filed as activators | 67,000 tested, under 10 active | AID 526; active means well fitted activation curve with a large enough effect, not every such curve was filed as active; inconclusive means small, poorly fitted or top-dose-only effect, or another doubt; inactive means no such curve, though single readings can be large or run the other way; further: potency means the concentration at half of the fitted maximal effect
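Proteasome block read as GFP accumulation: ubiquitin(G76V)-GFP U2OS cells exposed to compound (2.9 nM–46 uM) for 4 hr at 37 C. Normalization used untreated cells as 0% and 10 uM MG-132 as 100%; concentration-response curves fitted.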
Hsp90 Hop PPI: changes Hsp90-Hop TPR2A binding signal, up or down; AlphaScreen TPR2A-His6 binding biotin-Hsp90 C-terminal peptide; Potency, µM (titrated, usually from 57 µM), for the others: at the top dose activity change, negative = inhibition; actives 0.44% (n = 71,000); active means well fitted curve in either direction with a large enough effect; inconclusive means small, poorly fitted or top-dose-only effect, or another doubt; further: potency means the concentration at half of the fitted maximal effect; on the % scale 0 is the no-effect control and ±100 the full control effect
GBA activity: alters purified human glucocerebrosidase activity; P04062; purified enzyme, resorufin glucoside fluorescence (screen aimed at inhibitors), 20 min; Potency, µM; actives 1.1% (n = 48,000); AID 360; in the data active means potency below about 15 µM; inconclusive means mostly about 16 µM to 33 µM;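 further: potency means the concentration at half of the fitted maximal effect; the screen sought inhibitors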
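Normal human glucocerebrosidase (0.2 nM final) was assayed with resorufin β-D-glucopyranoside (30 uM final) in 50mM citric acid/KH2PO4, 10mM sodium taurocholate, 0.01% tween-20, pH 5.9. Compounds were titrated; fluorescence (Ex 548, Em 600) read after 20 min at RT.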
USP2a inh: inhibitors of human ubiquitin-specific protease USP2a. USP2a enzymatic assay, qHTS inhibition. actives 0.1% (n = 60,000). AID 927. Potency, µM (titrated, usually from 38.3 µM), for the others: at the top dose activity change, negative = inhibition, usual class: inhibitors; further: potency means the concentration at half of the fitted maximal effect; nearly all actives have a fitted effect of over 60% in size
Target sequence (O75604 whole entry, looked up): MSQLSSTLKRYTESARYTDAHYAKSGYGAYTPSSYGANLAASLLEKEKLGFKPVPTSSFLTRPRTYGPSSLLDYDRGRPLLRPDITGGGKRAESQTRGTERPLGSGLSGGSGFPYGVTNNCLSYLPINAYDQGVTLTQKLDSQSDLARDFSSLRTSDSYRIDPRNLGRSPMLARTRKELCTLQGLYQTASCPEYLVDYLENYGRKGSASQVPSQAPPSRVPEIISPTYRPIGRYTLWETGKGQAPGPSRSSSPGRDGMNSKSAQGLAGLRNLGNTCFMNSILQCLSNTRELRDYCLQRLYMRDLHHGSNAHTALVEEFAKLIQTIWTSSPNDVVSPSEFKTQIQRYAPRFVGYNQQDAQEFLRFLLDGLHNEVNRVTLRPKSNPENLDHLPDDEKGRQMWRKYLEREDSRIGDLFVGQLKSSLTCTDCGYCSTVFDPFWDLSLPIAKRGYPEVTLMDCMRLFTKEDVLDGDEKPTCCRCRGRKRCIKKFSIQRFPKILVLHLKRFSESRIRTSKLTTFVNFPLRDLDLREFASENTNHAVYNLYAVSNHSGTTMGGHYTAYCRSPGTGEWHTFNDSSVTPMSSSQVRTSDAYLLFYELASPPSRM
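USP2 core (20 nM final) was preincubated with compound for 30 min at RT in 20 mM Tris-HCl pH 8.0, 2 mM CaCl2, 2 mM beta-mercaptoethanol; Ub-PLA2 (20 nM) plus NBD C6-HPC (20 uM) then added, fluorescence read after 2.5 h.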
HBB splice mod: modulators of hemoglobin beta chain splicing; HBB splicing reporter cell assay, activation; EGFP reporter with mutant IVS2-654 intron; response scale: normalised to 500 nM splice-correcting PNA; Potency, µM (highest dose often 46.1 µM), for the others: at the highest dose activation, actives largely listed as activators; actives 0.06% (n = 65,000); AID 925; further: potency means the concentration at half of the fitted maximal effect; 0% is about no effect
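Compounds were applied for 2 days to HeLa EGFP-654 cells, 500/well in Optimem with 2% FCS. The reporter's EGFP is disrupted by mis-splicing of beta-globin intron IVS2-654. Readout: summed well GFP fluorescence from 488 nm laser scanning; reference was 500 nM antisense […] 654 PNA.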
Epigenetic mod: epigenetic modulators derepressing GFP locus in mouse cells; mouse C127i GFP locus derepression, cytometry, 30 h; Potency, µM (doses to about 46.1 µM), for inactives: top-dose GFP derepression (activation); actives 0.09% (n = 68,000); further: % of control where 0% means no effect
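Read-out is the number of GFP-positive cells, scored as fluorescent objects 20 to 120 um wide, reflecting derepression of a silenced CMV-GFP reporter in murine C127i cells after 30 h compound exposure at 37 C.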
Starred values were filed as active, the others as inactive; ? = inconclusive; . = no result shown; [ ] = remark or other dose. Unless noted, the call rests on the fitted dose curve; in most records, active means well fitted curve in the direction sought with a large enough effect; inconclusive means small, poorly fitted or top-dose-only effect, or another doubt; inactive means no such curve, though single readings can be large; an effect the other way counts as inactive or inconclusive.

SMILES	UbGFP stabilizer	Hsp90 Hop PPI	GBA activity	USP2a inh	HBB splice mod	Epigenetic mod
COc1nc(-c2ccccc2)ccc1-c1noc(-c2ccccc2)n1	-2.0%	-0.6%	>76.9	8.1%	-0.9%	2.9%
C=CCOc1ccc(C2N3CC4(C)CN2CC(CCC)(C3)C4=O)cc1 (stereo not drawn)	-4.8%	9.9%	4.77*	6.0%	-1.2%	2.1%
COc1ccc(NC(=O)Cn2nnc(-c3ccccc3NC(=O)c3ccco3)n2)cc1	0.4%	1.6%	7.17*	.	-0.2%[57.5 µM]	9.9%
C(=N\n1cnnc1)/c1cccc2ccccc12	10.3%	-3.3%	14.3*	5.1%	-1.6%[57.5 µM]	0.0%
C=CCOC(=O)C1=C(C)OC(N)=C(C#N)C1c1ccoc1 (stereo not drawn)	.	.	.	.	.	5.5%[20.6 µM]
COc1cccc(Nc2ncc3nc(-c4ccc(Cl)cc4)c(=O)n(CCC#N)c3n2)c1	?	-5.2%	.	177.4%	10µM*	0.6%[9.22 µM]
O=C1CCC[C@@H](C(C(=O)OCc2ccccc2)C(=O)OCc2ccccc2)C1	.	.	.	.	1.6%[9.22 µM]	.
COc1cccc(Nc2ncc3nc(-c4ccccc4)c(=O)n(C[C@H]4CCCO4)c3n2)c1	-1.7%	12.6µM*	.	116.4%	4.9%	1.8%[9.22 µM]
Oc1c(C(Nc2ccccn2)c2ccccn2)ccc2cccnc12 (stereo not drawn)	0.0%	3.16µM*	>76.9	45.3%	-0.8%	5.01µM*
CCc1nnc(NC(=O)c2ccc(S(=O)(=O)N3CCCCC3C)cc2)s1 (stereo not drawn)	4.3%	-0.3%	>76.9	.	2.4%[57.5 µM]	-2.3%
Cc1ccc2c(c1)-c1cc(C)nn1C(c1sccc1C)N2 (stereo not drawn)	-2.6%	25.1µM*	.	-13.0%	0.1%[57.5 µM]	-1.3%
CN(C)c1ncc2nc(CCc3ccccc3)c(=O)n(-c3ccccc3)c2n1	4.0%	20µM*	.	48.9%	5.4%	2.7%[9.22 µM]
CC(=O)NC(c1ccco1)c1ccc2cccnc2c1O (stereo not drawn)	-7.2%	7.94µM*	.	14.2%	-1.1%	?
O=C(O)C[n+]1ccccc1	2.4%[9.17 µM]	2.0%[11 µM]	.	.	1.7%[9.22 µM]	2.2%[9.22 µM]
Nc1ncnc2c1nc(Sc1ccc(Cl)cc1)n2[C@@H]1O[C@H]2COP(=O)(O)O[C@@H]2[C@H]1O	-2.0%	-0.7%	.	-1.4%	-2.6%	-0.1%
Oc1cccc(Nc2nc(NCC3CCCO3)c3ccccc3n2)c1 (stereo not drawn)	3.9%	-4.3%	7.62*	14.2%	.	-1.0%
Cc1cc(-c2ccc(N=Nc3cc(S(=O)(=O)O)c4ccccc4c3N)c(C)c2)ccc1N=Nc1cc(S(=O)(=O)O)c2ccccc2c1N	.	1.26µM*	.	.	-0.7%	.
CCOC(=O)CCCCC(=O)c1[nH]c(=O)[nH]c1CSc1nc(C)cc(C)n1	-1.4%[9.17 µM]	?	.	7.5%[7.66 µM]	-3.3%[0.0738 µM]	-1.5%
CN1C(=O)NC(c2ccc(O)cc2)C(C(=O)c2cccs2)C1(O)C(F)(F)F (stereo not drawn)	-0.9%	-3.3%	15*	4.5%	-0.7%	5.9%
COc1ccccc1-c1cc(C(=O)NCc2ccco2)no1	-10.2%	-3.6%	12.5*	-2.6%	0.4%	0.0%
CCc1nnc(NC(=O)CCC(=O)Nc2ccccc2)s1	-1.6%	-6.3%	.	-3.7%	0.3%	5.7%
C#CCCCCCCCCCCCC(O)CC(O)COC(C)=O (stereo not drawn)	.	.	.	61.4%	.	.
COC(=O)[C@@H]1C[C@H]1[C@@H](NC(=O)c1cnccn1)c1ccccc1	.	-7.5%	.	.	0.5%	.
O=C1NC(c2ccccc2)C(C(=O)c2cccs2)C(O)(C(F)(F)F)N1 (stereo not drawn)	-1.8%	0.1%	>76.9	-5.8%	0.6%	-2.3%
CCN1CCN(c2cc(C)c3cc(NC(=O)c4cncc(Br)c4)ccc3n2)CC1	3.2%	-9.6%	3.7*	43.1%	-2.4%	0.0%
COc1ccc(Oc2ncc3nc(-c4cccs4)c(=O)n(Cc4cccs4)c3n2)cc1	6.7%	29.1%	.	164.2%	3.0%	5.1%[9.22 µM]
COc1ccccc1NC(=O)Cn1nnc(-c2ccccc2NC(=O)c2ccco2)n1	-1.1%	1.8%	>76.9	.	0.2%[57.5 µM]	3.3%
COc1ncc2nc(-c3cccs3)c(=O)n(C)c2n1	3.2%	3.9%	.	120.1%	1.4%	-4.9%[9.22 µM]
O=C(O)c1ccccc1NCn1c(=S)sc2ccccc21	1.5%[9.17 µM]	-2.7%[11 µM]	.	.	3.3%[9.22 µM]	0.0%[9.22 µM]
